Screening data deposited in PubChem BioAssay by National Center for Advancing Translational Sciences (NCATS).
TSHR agonist – qHTS Assay for Agonists of the Thyroid Stimulating Hormone Receptor. Thyrotropin receptor (Homo sapiens), P16473. HEK293-CNG-TSHR cells (CNG channel as cAMP sensor), membrane potential dye, cAMP. Potency, µM (doses to about 57.1 µM), usual class: activators. 0.48% of 73,000 active. AID 926, 2007; active = well fitted activation curve with a large enough effect in the main read-out, with a control signal flat, not every such curve was filed as active; inconclusive = small, poorly fitted or top-dose-only effect, or a change in a side signal; inactive = no such curve, though single readings can be large or run the other way; reference of the percent scale not stated here;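 note: the control signal comes from parental cells without the receptor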
Target sequence (P16473 whole entry, looked up): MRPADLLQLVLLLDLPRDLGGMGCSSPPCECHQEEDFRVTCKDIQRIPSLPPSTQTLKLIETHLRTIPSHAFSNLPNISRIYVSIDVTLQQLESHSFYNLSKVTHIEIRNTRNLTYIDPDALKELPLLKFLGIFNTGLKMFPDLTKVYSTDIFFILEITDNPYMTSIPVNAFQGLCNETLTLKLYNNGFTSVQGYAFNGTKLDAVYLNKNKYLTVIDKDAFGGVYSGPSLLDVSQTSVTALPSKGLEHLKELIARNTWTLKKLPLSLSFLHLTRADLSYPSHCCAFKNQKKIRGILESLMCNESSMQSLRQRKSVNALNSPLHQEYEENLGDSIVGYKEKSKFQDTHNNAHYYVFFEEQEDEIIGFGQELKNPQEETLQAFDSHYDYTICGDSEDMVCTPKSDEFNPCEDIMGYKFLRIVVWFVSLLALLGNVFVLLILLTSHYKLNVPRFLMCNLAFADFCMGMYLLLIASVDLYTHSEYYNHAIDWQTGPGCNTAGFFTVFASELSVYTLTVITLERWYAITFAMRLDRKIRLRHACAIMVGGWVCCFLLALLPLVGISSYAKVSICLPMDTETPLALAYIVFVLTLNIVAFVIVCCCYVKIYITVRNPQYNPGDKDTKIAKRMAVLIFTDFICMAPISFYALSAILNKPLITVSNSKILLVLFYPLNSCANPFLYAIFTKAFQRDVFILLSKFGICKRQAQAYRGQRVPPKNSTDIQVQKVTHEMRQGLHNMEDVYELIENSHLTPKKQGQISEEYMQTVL
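HEK 293 cells stably expressing TSHR and a modified CNG channel, with CNG-only parental cells as counterscreen, were preloaded 60 min at room temperature with membrane potential dye containing 100 uM RO 20-1724. Compound exposure was 30 min, and depolarization was read as fluorescence at 590 nm.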
HEK293 cAMP ctrl – qHTS Assay for Agonists of the Thyroid Stimulating Hormone Receptor: Activators of Intracellular cAMP Concentrations in Parental HEK 293. parental HEK293 CNG cAMP sensor, membrane potential fluorescence. Potency, µM (titrated, usually from 57.1 µM), hits mostly activators. 2.5% of 73,000 active. AID 938, 2007; note: nearly all actives have a fitted effect of over 55% in size
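Parental HEK 293 cells stably expressing a cAMP-gated CNG channel were loaded with membrane potential dye containing 100 uM RO 20-1724 for 60 min. Compound added for 30 min; depolarization read as fluorescence intensity at 590 nm.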
IkB sig inh – IkB Signaling. 0.04% of 110,000 active. AID 445, 2006. ABC-DLBCL IkBa-CBG/CBR dual luciferase ratio, 4 h; response scale: scaled: untreated 0%, proteasome inhibitor 100%. Potency, µM (series often up to 57.1 µM); active = well fitted curve in the direction sought with a large enough effect in the signal ratio, not every such curve was filed as active; inconclusive = small, poorly fitted or top-dose-only effect, or a change in a side signal; the % refers to the signal ratio;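 note: the direction sought is a rising ratio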
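Curves were fitted separately to fusion (green), unfused (red) and ratio luminescence, then classed by r2, magnitude and activity. Cells: OCI-Ly3, 4 h compound plus doxycycline at 37C; 10 uM MG-132 defined full response.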
p53ts 39C tox – qHTS Screen for Compounds that Selectively Target Cancer Cells with p53 Mutations: Cytotoxicity of p53ts Cells at the Nonpermissive Temperature; H1299-p53A138V viability at 39C, ATP luminescence, 24 h; Potency, µM (top dose mostly 46.1 µM), usual class: cytotoxic; 1.5% of 130,000 active; AID 902, 2007; note: nearly all actives have a fitted effect of over 55% in size
p53ts 32C kill – qHTS Screen for Compounds that Selectively Target Cancer Cells with p53 Mutations: Cytotoxicity of p53ts Cells at the Permissive Temperature | H1299-p53A138V at 32C, ATP luminescence viability, 24 h | AID 924, 2007 | Potency, µM (series often up to 46.1 µM), hits mostly cytotoxic | 0.93% of 130,000 active; note: nearly all actives have a fitted effect of over 55% in size
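Viability by ATPlite luminescence after 24 h compound treatment (up to 46 uM) at the permissive 32C. Cells are H1299 carrying p53 A138V. Scale runs from DMSO basal to 100 uM tamoxifen as full kill; AC50 from Hill fits.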
Peg3 imprint – qHTS Assay for Compounds that Induce Erasure of Genomic Imprints | Potency, µM (titrated, usually from 60.7 µM), usual class: activators | mouse ES Peg3-LacZ reporter, beta-gal luminescence, 40 h | 0.02% of 110,000 active
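Each well holds 300 Peg3LacZ-Neo (maternal) female ES cells incubated 40 h at 37C, 5% CO2. LacZ is measured by BetaGlo luminescence, with AC50 and maximum efficacy derived from dose-response curves.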
A number is an active result; ! = not confirmed by another sample; [ ] = remark or other dose. Hits are enriched below; roughly 3.1% of the tested compounds scored in any of these assays. Unless noted, calls come from the whole dose curve; as a rule, active = well fitted curve in the direction sought with a large enough effect; inconclusive = small, poorly fitted or top-dose-only effect, or another doubt; inactive = no such curve, though single readings can be large; an effect the other way counts as inactive or inconclusive.

What do the screens show for `COc1ccc(F)cc1S(=O)(=O)Nc1cccc(-c2ccc(N3CCC(C)CC3)nn2)c1`?
IkB sig inh: inactive; p53ts 39C tox: 7.9µM; p53ts 32C kill: inconclusive; Peg3 imprint: inactive[10.9 µM]

What do the screens show for `CCc1ccc(-c2nc(CSCC(=O)NCc3ccc(C)cc3)c(C)o2)cc1`?
IkB sig inh: inconclusive; p53ts 39C tox: inactive; p53ts 32C kill: inactive; Peg3 imprint: inactive[10.9 µM]

What do the screens show for `CCOC(=O)CNc1ncnc2c1nnn2C`?
IkB sig inh: inactive; p53ts 39C tox: inactive; p53ts 32C kill: inactive; Peg3 imprint: inactive[10.9 µM]

Results for COCCOC(=O)c1[nH]c2c(c1C)C(=O)C(C(=O)OC)C(C)C2 (stereo not drawn) ?
TSHR agonist: inactive; HEK293 cAMP ctrl: inactive; IkB sig inh: inactive; p53ts 39C tox: 10µM; p53ts 32C kill: 16µM; Peg3 imprint: inactive

How did O=S(=O)(c1ccc(Oc2ccc(S(=O)(=O)N3CCOCC3)cc2)cc1)N1CCOCC1 do in these assays?
TSHR agonist: inactive[11.4 µM]; HEK293 cAMP ctrl: inactive[11.4 µM]; IkB sig inh: inactive; p53ts 39C tox: inactive; p53ts 32C kill: inactive; Peg3 imprint: inactive

Results for COc1cccc2c1[C@@H]1CN(CCCCn3c(=O)[nH]c4c(sc5ncc(-c6ccccc6)nc54)c3=O)C[C@H]1CO2 ?
TSHR agonist: inconclusive; HEK293 cAMP ctrl: inactive; IkB sig inh: inactive; p53ts 39C tox: inconclusive; p53ts 32C kill: inconclusive

How did COc1ccc(-n2c(C)cc(/C=N/Nc3nnc(C)n3N)c2C)cc1 do in these assays?
p53ts 39C tox: 10µM; p53ts 32C kill: inconclusive

How did Cc1cc(NC(=O)CC2CCCC2)n(-c2nc3ccccc3[nH]2)n1 do in these assays?
TSHR agonist: inconclusive; HEK293 cAMP ctrl: 25µM; IkB sig inh: inconclusive; p53ts 39C tox: inactive; p53ts 32C kill: inactive; Peg3 imprint: inactive

How did Cc1ccc(Nc2nc3c(c(=O)[nH]2)CCCC3)cc1 do in these assays?
p53ts 39C tox: inactive; p53ts 32C kill: inactive

What do the screens show for `O=c1c(-c2cccs2)nc2cnc(N3CCOCC3)nc2n1CCc1ccccc1`?
TSHR agonist: inactive; HEK293 cAMP ctrl: inactive; IkB sig inh: inactive[11.4 µM]; p53ts 39C tox: inactive; p53ts 32C kill: inactive; Peg3 imprint: inactive

How did Cc1ccc(-c2nn(CC(=O)NC3CCCC3)c3c2cnc2ccc(F)cc23)cc1C do in these assays?
IkB sig inh: inactive; p53ts 39C tox: inactive; p53ts 32C kill: inactive; Peg3 imprint: inactive[10.9 µM]

How did C=C1C(=O)C=C2CN(C(=O)c3ccccc3)[C@@](Cc3ccc(F)cc3)(C(=O)OC)[C@@H]12 do in these assays?
TSHR agonist: inconclusive; HEK293 cAMP ctrl: inconclusive; p53ts 39C tox: 3.2µM; p53ts 32C kill: 3.2µM; Peg3 imprint: inactive

Results for Cc1noc(C)c1C(=O)N1CCC2(CC1)CCN(C(c1ccccc1)c1ccccc1)CC2 ?
TSHR agonist: 32µM; HEK293 cAMP ctrl: inactive; IkB sig inh: inactive[11.4 µM]; p53ts 39C tox: inactive; p53ts 32C kill: inactive

How did Cc1nn(CC(=O)N2CCC(C)CC2)c(=O)c2cc3sccc3n12 do in these assays?
IkB sig inh: inactive; p53ts 39C tox: inactive; p53ts 32C kill: inactive; Peg3 imprint: inactive[10.9 µM]

What do the screens show for `CCN(CC)c1ccc(-n2c(C)c(C(C)=O)c(C(C)=O)c2C)cc1`?
TSHR agonist: inconclusive; HEK293 cAMP ctrl: 16µM; IkB sig inh: inactive; p53ts 39C tox: inactive; p53ts 32C kill: inactive; Peg3 imprint: inactive

How did COc1ccc(-c2nnc(CSc3nc4ccccc4c(=O)n3C)o2)cc1OC do in these assays?
TSHR agonist: inconclusive; HEK293 cAMP ctrl: 25µM; IkB sig inh: inactive; p53ts 39C tox: inactive; p53ts 32C kill: inactive; Peg3 imprint: inactive

What do the screens show for `COc1cccc2sc(N(C)c3ccccc3)nc12`?
TSHR agonist: inactive; HEK293 cAMP ctrl: inactive; IkB sig inh: inactive; p53ts 39C tox: 13µM; p53ts 32C kill: 10µM; Peg3 imprint: inactive

How did CCS(=O)(=O)c1ncc(Cl)c(C(=O)N(Cc2ccccc2)c2ccc(OC)cc2)n1 do in these assays?
IkB sig inh: inconclusive; p53ts 39C tox: 5µM; p53ts 32C kill: 20µM; Peg3 imprint: inactive[10.9 µM]

What do the screens show for `Cc1ccc(S(=O)(=O)Nc2cc3c(C(=O)OCc4ccccc4)c(C)oc3c3ccccc23)cc1`?
IkB sig inh: inconclusive; p53ts 39C tox: inactive; p53ts 32C kill: inactive; Peg3 imprint: inactive[10.9 µM]

Results for Cc1cc(C)cc(NC(=O)Cn2nnc(C(=O)NCc3ccccc3Cl)c2N)c1 ?
IkB sig inh: inactive; p53ts 39C tox: 7.94µM; p53ts 32C kill: inconclusive; Peg3 imprint: inactive[10.9 µM]

How did CCN1c2ccccc2-c2nc3ccccc3n2C1c1cccnc1 (stereo not drawn) do in these assays?
TSHR agonist: inconclusive; HEK293 cAMP ctrl: 32µM; IkB sig inh: inactive; p53ts 39C tox: inactive; p53ts 32C kill: inactive; Peg3 imprint: inactive

Results for CC(=O)c1c(C(C)=O)c(C)n(-c2ccc(C(=O)O)cc2)c1C ?
TSHR agonist: inactive; HEK293 cAMP ctrl: inactive; IkB sig inh: inactive; p53ts 39C tox: inactive; p53ts 32C kill: inactive; Peg3 imprint: inactive

How did COc1ccccc1C(=O)Nc1ccc2c(c1)nc(CCNC(C)=O)n2C do in these assays?
TSHR agonist: inactive; HEK293 cAMP ctrl: inactive; IkB sig inh: inactive; p53ts 39C tox: 13µM; p53ts 32C kill: 13µM; Peg3 imprint: inactive

How did CSc1nc(NC2CCCC2)c([N+](=O)[O-])c(NC2CCCC2)n1 do in these assays?
TSHR agonist: inactive; HEK293 cAMP ctrl: inactive; IkB sig inh: inactive; p53ts 39C tox: inactive; p53ts 32C kill: inactive; Peg3 imprint: inactive

What do the screens show for `COCC(=O)N1CCC2(CCCN(C(=O)Nc3cccc(F)c3)C2)CC1`?
HEK293 cAMP ctrl: inactive; IkB sig inh: inactive[11.4 µM]; p53ts 39C tox: inactive; p53ts 32C kill: inactive

Results for CCOc1ccc(OCC)c(NC(=O)CSc2nc3cccnc3n2C)c1 ?
TSHR agonist: inconclusive; HEK293 cAMP ctrl: 31.6µM; IkB sig inh: inconclusive; p53ts 39C tox: inactive; p53ts 32C kill: inactive; Peg3 imprint: inactive

What do the screens show for `O=S(=O)(c1ccccc1)N1CCC2(CCCN(c3ccccn3)C2)CC1`?
TSHR agonist: inconclusive; HEK293 cAMP ctrl: inconclusive; IkB sig inh: inactive[11.4 µM]; p53ts 39C tox: inactive; p53ts 32C kill: inactive

How did CCC(SC1=Nc2ccccc2C2=NC(CC(C)C)C(=O)N12)C(=O)Nc1ccc2c(c1)OCO2 (stereo not drawn) do in these assays?
TSHR agonist: inconclusive; HEK293 cAMP ctrl: 15.8µM; IkB sig inh: inconclusive; p53ts 39C tox: inactive; p53ts 32C kill: inactive; Peg3 imprint: inactive

Results for Cc1cc(Nc2nc3ccccc3[nH]c2=O)n(-c2ccccc2)n1 ?
TSHR agonist: inconclusive; HEK293 cAMP ctrl: inconclusive; IkB sig inh: inconclusive; p53ts 39C tox: inactive; p53ts 32C kill: inactive; Peg3 imprint: inactive
